In PubChem BioAssay AID1159580 (chemical genetic matrix, 2015):
Where “and” joins values, the source holds several entries; their conditions need not be identical. Equal values may be shown once. Hit rate of the full screen: of about 5,500 compounds, about 2,000 (36%) were called active. Not shown: some 18% with an inconclusive outcome. Cut-off read from the data, not from the text of the source: active = normalized growth mostly below about 0.91 (no sharp cut-off); inconclusive = no clear call, values can overlap the other calls; inactive = mostly above about 0.92. This is one part of the list.

Experiment: chemical genetic growth profiling, strain panel (AID 1159580);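 note: tested at 20 µM; growth read once vehicle control cultures reached saturation at 30 °C; 1 = growth at the plate median or of vehicle wells; lower values mean less growth of the strain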
Settings: S. cerevisiae deletion strains, growth OD

Measured: normalized growth

CC(=O)CC(c1ccccc1)c1c(O)c2ccccc2oc1=O (configuration not stated)
inactive: locus YAL013W, strain DEP1, active compounds read low 1.01 | locus YAL021C, strain ccr4, active compounds read low 1.01 | locus YAL026C, strain drs2, active compounds read low 0.991 | locus YAL030W, strain snc1, active compounds read low 0.991 | locus YBL061C, strain skt5, active compounds read low 0.998 | locus YBR009C, strain hhf1, active compounds read low 1 | locus YBR021W, strain FUR4, active compounds read low 0.996 | locus YBR023C, strain chs3, active compounds read low 0.996 | locus YBR171W, strain sec66, active compounds read low 0.991 | locus YBR229C, strain ROT2, active compounds read low 1 | locus YBR231C, strain swc5, active compounds read low 1 | locus YBR279W, strain paf1, active compounds read low 0.993 | locus YCL011C, strain gbp2, active compounds read low 0.999 | locus YCL016C, strain dcc1, active compounds read low 0.994 | locus YCL029C, strain bik1, active compounds read low 1.03 | locus YCL061C, strain MRC1, active compounds read low 1 | locus YCL069W, strain vba3, active compounds read low 1 | locus YCR088W, strain abp1, active compounds read low 1 | locus YDL005C, strain med2, active compounds read low 0.999 | locus YDL035C, strain GPR1, active compounds read low 1.02 | locus YDL040C, strain nat1, active compounds read low 0.994 | locus YDL074C, strain BRE1, active compounds read low 1.02 | locus YDL101C, strain DUN1, active compounds read low 1.02 | locus YDL134C, strain PPH21, active compounds read low 1.01 | locus YDL185W, strain tfp1, active compounds read low 1.01 | locus YDL192W, strain arf1, active compounds read low 1.02 | locus YDR001C, strain nth1, active compounds read low 0.993 | locus YDR069C, strain doa4, active compounds read low 1 | locus YDR101C, strain arx1, active compounds read low 1.02 | locus YDR137W, strain rgp1, active compounds read low 0.867 | locus YDR150W, strain NUM1, active compounds read low 1.01 | locus YDR159W, strain sac3, active compounds read low 1.02 | locus YDR162C, strain NBP2, active compounds read low 1.03 | locus YDR195W, strain ref2 1.01 | locus YDR297W, strain sur2, active compounds read low 1 | locus YDR318W, strain mcm21, active compounds read low 1.03 | locus YDR334W, strain swr1, active compounds read low 1 | locus YDR335W, strain msn5, active compounds read low 1.01 | locus YDR388W, active compounds read low 1 | locus YDR392W, strain spt3, active compounds read low 0.966 | locus YDR502C, strain sam2, active compounds read low 1.01 | locus YEL003W, strain gim4, active compounds read low 1.01 | locus YEL037C, strain rad23, active compounds read low 0.999 | locus YEL061C, strain CIN8 (second series), active compounds read low 0.999 | locus YEL061C, strain CIN8, active compounds read low 1.01 | locus YER015W, strain faa2, active compounds read low 0.987 | locus YER016W, strain bim1, active compounds read low 0.993 | locus YER110C, active compounds read low 1.03 | locus YER111C, strain swi4, active compounds read low 0.999 | locus YER155C, strain BEM2 (second series), active compounds read low 1.01 | locus YER155C, strain BEM2, active compounds read low 1 | locus YER167W, strain BCK2, active compounds read low 1.03 | locus YFR010W, strain ubp6, active compounds read low 1.01 | locus YGL078C, strain dbp3, active compounds read low 1.01 | locus YGL086W, strain mad1, active compounds read low 1.03 | locus YGL167C, strain pmr1, active compounds read low 0.986 | locus YGL173C, strain kem1, active compounds read low 1 | locus YGL227W, strain vid30, active compounds read low 0.988 | locus YGL240W, strain doc1, active compounds read low 1 | locus YGL248W, strain PDE1, active compounds read low 1.01 | locus YGL253W, strain hxk2, active compounds read low 1 | locus YGR078C, strain PAC10, active compounds read low 1.02 | locus YGR135W, strain pre9, active compounds read low 1.02 | locus YGR229C, strain SMI1, active compounds read low 1.02 | locus YGR252W, strain gcn5, active compounds read low 1.06 | locus YHR013C, strain ard1, active compounds read low 1.03 | locus YHR027C, strain rpn1, active compounds read low 0.994 | locus YHR030C, strain SLT2, active compounds read low 1.01 and 0.993 | locus YHR079C, strain IRE1 (second series), active compounds read low 1.01 | locus YHR079C, strain IRE1, active compounds read low 0.982 | locus YHR094C, strain hxt1, active compounds read low 1.02 | locus YHR129C, strain ARP1, active compounds read low 1 | locus YHR142W, strain chs7, active compounds read low 1.01 | locus YHR200W, strain rpn10, active compounds read low 1.02 | locus YIL066C, strain RNR3, active compounds read low 1.02 | locus YIL073C, strain SPO22, active compounds read low 1.1 | locus YIL125W, strain kgd1, active compounds read low 1.01 | locus YIR030C, strain dcg1, active compounds read low 1.02 | locus YJL092W, strain hpr5, active compounds read low 0.996 | locus YJL095W, strain BCK1 (second series), active compounds read low 0.992 | locus YJL095W, strain BCK1, active compounds read low 1.01 and 0.973 | locus YJL115W, strain asf1, active compounds read low 1 | locus YJL129C, strain trk1, active compounds read low 1.02 | locus YJL134W, strain LCB3, active compounds read low 1 | locus YJL154C, strain vps35, active compounds read low 0.995 | locus YJL164C, strain tpk1, active compounds read low 1.01 | locus YJL166W, strain qcr8, active compounds read low 1.01 | locus YJL168C, strain set2, active compounds read low 1 | locus YJL187C, strain SWE1 (second series), active compounds read low 1.02 | locus YJL187C, strain SWE1, active compounds read low 0.989 | locus YJR043C, strain POL32, active compounds read low 1.03 | locus YJR066W, strain TOR1, active compounds read low 0.925
